Compound activity: PubChem BioAssay, National Center for Advancing Translational Sciences (NCATS)
An excerpt weighted towards active compounds, which were near 8.1% of everything screened.
SW480 rereplic: inducers of DNA re-replication in SW480 colon cancer cells; Potency, µM (titrated, usually from 46.1 µM), inactives show at the top dose re-replication activation, most hits filed as activators; actives 1.8% (n = 340,000); SW480 DNA re-replication, Hoechst DNA content imaging, 48 h; also: % of control where 0% means no effect; nearly all actives have a fitted effect of over 55% in size
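Quantitative HTS format with DMSO vehicle controls; 48 hr drug incubation at 37 C, then 40 min Hoechst staining and scanning imager measurement at 405 nm excitation.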
KB-V1 cytotox: KB-V1 MDR subline cytotoxicity; KB-V1 MDR cells viability, CellTiter-Glo, 72 h; Potency, µM (titrated, usually from 46.1 µM), usual class: cytotoxic; actives 3.4% (n = 400,000); AID 1347076; also: % is scaled to controls: 0 for no effect and ±100 for the full control effect; nearly all actives have a fitted effect of over 60% in size
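Readout: CellTiter-Glo luminescence, 10 min after addition. Cells: KB-V1 MDR subline, 72 h at 37 degrees C with compound. Analysis: corrected, normalized data fitted to concentration-effect curves.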
ELG1 repair inh: blocks ELG1-dependent DNA repair in HEK293T cells; HEK293T ELG1-luciferase reporter, luminescence, 16 h; DNA damage induced by 5-fluorouridine; Potency, µM (top dose mostly 46.1 µM), without a hit: at the top dose activity change, negative = inhibition, actives largely listed as inhibitors; actives 2.3% (n = 330,000); AID 504467; also: % is scaled to controls: 0 for no effect and ±100 for the full control effect; nearly all actives have a fitted effect of over 55% in size
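DMSO vehicle served as the neutral condition. Each well held 2,000 cells given 5-fluorouridine plus compound; after 16 hr at 37 °C/5% CO2, ONE-Glo was added and luciferase measured 30 min later.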
KB-3-1 tox: KB-3-1 parental cell cytotoxicity; KB-3-1 viability, CellTiter-Glo ATP luminescence, 72 h; Potency, µM (doses to about 46.1 µM), actives largely listed as cytotoxic; actives 1.4% (n = 400,000); also: % is scaled to controls: 0 for no effect and ±100 for the full control effect; nearly all actives have a fitted effect of over 60% in size
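Multi-concentration cytotoxicity screen in KB-3-1 cells grown in DMEM lacking phenol red with 10% FBS. After 72 h at 37 °C with compound, ATP-dependent luminescence was recorded.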
MCF10A rereplic: inducers of DNA re-replication in MCF 10A breast cells | MCF 10A DNA re-replication, Hoechst nuclear intensity, 48 h | Potency, µM (series often up to 46.1 µM), for inactives: at the top dose activity, positive = re-replication, hits mostly activators | actives 2.9% (n = 350,000); also: % of control where 0% means no effect; nearly all actives have a fitted effect of over 50% in size
Numbers without * were called inactive; [ ] = dose if it differs, or a comment. Calls follow the shape of the dose curve; as a rule, active = well fitted curve in the direction sought with a large enough effect; inconclusive = small, poorly fitted or top-dose-only effect, or another doubt; inactive = no such curve, though single readings can be large; an effect the other way counts as inactive or inconclusive. Potency is read from the fitted curve at half-maximal effect.

For COc1ccc(OC)c(CN(CCN2CCOCC2)C(=O)Nc2cccc(Cl)c2)c1 the results were SW480 rereplic 13%, KB-V1 cytotox 3.7µM*, ELG1 repair inh inconclusive, KB-3-1 tox inactive and MCF10A rereplic 22%.
For Cc1ccccc1N=Cc1cc2c(cc1O)OC(N)=C(C#N)C2c1ccccc1 (stereo not given) the results were SW480 rereplic inconclusive, KB-V1 cytotox inconclusive, ELG1 repair inh inconclusive, KB-3-1 tox inactive and MCF10A rereplic 18µM*.
O=S(=O)(Nc1cccc(-c2cn3cccnc3n2)c1)c1ccc(-c2ccccc2)cc1 was read as SW480 rereplic 11%, KB-V1 cytotox inactive, ELG1 repair inh inconclusive, KB-3-1 tox inactive and MCF10A rereplic 25%.
O=C(C(Br)=Cc1ccccc1)c1ccccc1 was read as SW480 rereplic 2.9µM* and MCF10A rereplic 16µM*.
Screening Cc1ccc(C(=O)/C=C/c2cn(CC(O)CN3CCCCCC3)c3ccccc23)cc1 (stereo not given) returned KB-V1 cytotox inactive and KB-3-1 tox inactive.
For CCN(CC)c1ccc(/C=N/NC(=O)C(O)c2ccccc2)cc1 (stereo not given) the results were SW480 rereplic 0%, KB-V1 cytotox inactive, ELG1 repair inh -7%, KB-3-1 tox inactive and MCF10A rereplic 1%.
Screening O=C(N/N=C/c1ccc(OCC(=O)N2CCCCC2)cc1)c1ccccc1 returned SW480 rereplic -3%, KB-V1 cytotox inactive, ELG1 repair inh -7%, KB-3-1 tox inactive and MCF10A rereplic -1%.
Screening CCCOC(=O)c1ccc(Nc2nc3ccccc3nc2-n2nc(C)cc2C)cc1 returned KB-V1 cytotox inactive and KB-3-1 tox inactive.
COc1ccc(-c2c(C(C)=O)c(C)nc3sc4c(=N)n(N)cnc4c23)cc1 was read as SW480 rereplic inconclusive, KB-V1 cytotox 18µM*, ELG1 repair inh inconclusive, KB-3-1 tox inconclusive and MCF10A rereplic -56%.
Cc1ccc(NC(=O)CSCC(=O)Nc2cc(Cl)ccc2N2CCOCC2)cc1 was read as SW480 rereplic -25%, KB-V1 cytotox inactive, ELG1 repair inh -11%, KB-3-1 tox inactive and MCF10A rereplic -1%.
Screening COc1ccc(-c2nc3c4ccccc4ccn3c2Cc2ccccc2C(F)(F)F)cc1OC returned KB-V1 cytotox inactive and KB-3-1 tox inactive.
O=c1cc(CCl)nc(Cc2c(Cl)cccc2Cl)[nH]1 was read as SW480 rereplic inconclusive, KB-V1 cytotox inconclusive, KB-3-1 tox inconclusive and MCF10A rereplic 18µM*.
Screening O=C1CCCc2c1nc(-c1ccc([N+](=O)[O-])cc1)n2O returned SW480 rereplic 34%, KB-V1 cytotox inactive, ELG1 repair inh 0%, KB-3-1 tox inactive and MCF10A rereplic 23µM*.
For COc1ccc(CN2CCN(C(=O)CCC(=O)Nc3nnc(C(F)(F)F)s3)CC2)cc1F the results were SW480 rereplic 0%, KB-V1 cytotox inactive, ELG1 repair inh 16%, KB-3-1 tox inactive and MCF10A rereplic 12%.
Screening O=C1C=C(NCc2ccc(Cl)cc2)CC(c2ccco2)C1 (stereo not given) returned SW480 rereplic 1%, KB-V1 cytotox inactive, ELG1 repair inh inconclusive, KB-3-1 tox inconclusive and MCF10A rereplic inconclusive.
`CCn1c(CCCOc2ccc(Cl)cc2Cl)nnc1SCC(=O)Nc1cc(F)ccc1C` gave SW480 rereplic 13%, KB-V1 cytotox inactive, ELG1 repair inh inconclusive, KB-3-1 tox inconclusive and MCF10A rereplic inconclusive.
`COc1ccc(/C(C)=N/Nc2nncc3ccccc23)cc1` gave SW480 rereplic -6%, KB-V1 cytotox inactive, ELG1 repair inh inconclusive, KB-3-1 tox inactive and MCF10A rereplic -8%.
CS(=O)(=O)c1ccc(Sc2nc3ccccc3[nH]2)c([N+](=O)[O-])c1 was read as SW480 rereplic 28%, KB-V1 cytotox inactive, ELG1 repair inh 0%, KB-3-1 tox inconclusive and MCF10A rereplic -186%[0.0737 µM].
For OCC#CCSc1nnc(-c2ccccc2Br)o1 the results were SW480 rereplic inconclusive, KB-V1 cytotox inactive, ELG1 repair inh inconclusive, KB-3-1 tox inactive and MCF10A rereplic 12µM*.
CCn1c(CCC(=O)N(C)CC(=O)Nc2cccc(F)c2)nc2cc(S(=O)(=O)N(C)C)ccc21 was read as SW480 rereplic -11%, KB-V1 cytotox inactive, ELG1 repair inh -4%, KB-3-1 tox inactive and MCF10A rereplic 1%.
For Cc1cc(C(C)(C)C)cc(C)c1Cn1c2[n+](c3ccc(C(F)(F)F)cc31)CCCCC2 the results were SW480 rereplic -10%, KB-V1 cytotox inactive, ELG1 repair inh 15µM*, KB-3-1 tox inconclusive and MCF10A rereplic inconclusive.
For O=C(CCl)Nc1cc2[nH]c(=O)[nH]c2cc1Br the results were SW480 rereplic inconclusive, KB-V1 cytotox 15µM*, ELG1 repair inh inconclusive, KB-3-1 tox inconclusive and MCF10A rereplic 21µM*.
CC1(C)c2[nH]c3ccccc3c2C[C@@H]2C(=O)N(Cc3ccccc3)C(=O)N21 was read as SW480 rereplic inconclusive, KB-V1 cytotox inconclusive, KB-3-1 tox inactive and MCF10A rereplic 23µM*.
O=C(CSc1nc2nn(-c3ccccc3)c(=O)c-2c2n1CCCCC2)Nc1ccc(OC(F)F)cc1 was read as SW480 rereplic inconclusive, KB-V1 cytotox inactive, ELG1 repair inh 13µM*, KB-3-1 tox inactive and MCF10A rereplic 2%.
For O=[N+]([O-])c1cccc(S(=O)(=O)Nc2ccc(-c3ccc(N4CCOCC4)nn3)cc2)c1 the results were SW480 rereplic -81%, KB-V1 cytotox inactive, ELG1 repair inh 15%, KB-3-1 tox inactive and MCF10A rereplic 14%.
For CCCCn1c(SCC(=O)N2CCC(C)CC2)nc2ccsc2c1=O the results were SW480 rereplic 2%, KB-V1 cytotox 1.2µM*, ELG1 repair inh inconclusive, KB-3-1 tox inactive and MCF10A rereplic 12%.
For Cc1cccc(N=C2NC(=O)/C(=C\c3cccs3)S2)c1 the results were SW480 rereplic inconclusive, KB-V1 cytotox inactive, ELG1 repair inh inconclusive, KB-3-1 tox inactive and MCF10A rereplic inconclusive.
`CNc1cc(C(=O)O)nc2ccccc12` gave KB-V1 cytotox inactive and KB-3-1 tox inconclusive.
`COCCC(=O)NC1CCCc2c1cnn2-c1cccc(C)c1C` (stereo not given) gave SW480 rereplic -10%, KB-V1 cytotox inactive, ELG1 repair inh -17%, KB-3-1 tox inactive and MCF10A rereplic -3%.
Screening CCCCc1ccc(C(=O)N/C(=C\c2ccc(C)cc2)C(=O)NC2CCCCC2)cc1 returned KB-V1 cytotox inactive and KB-3-1 tox inactive.
For Cc1occc1-c1nnc(SCC(=O)Nc2ccccc2)n1Cc1ccccc1 the results were SW480 rereplic 11%, KB-V1 cytotox inconclusive, ELG1 repair inh inconclusive, KB-3-1 tox inactive and MCF10A rereplic inconclusive.
